# Source: PubChem BioAssay (National Center for Advancing Translational Sciences (NCATS))
# RORgamma inh: ROR gamma (mouse) transcription inhibition | P51450 | Potency, µM (top dose mostly 53.6 µM), hits mostly inhibitors | Drosophila S2 Gal4-RORgamma UAS-luciferase reporter, 20 h | AID 2551 | 310,000 tested, 5.4% active; further: nearly all actives have a fitted effect of over 60% in size
# Target sequence (P51450 whole entry, looked up, the tested form may be a part): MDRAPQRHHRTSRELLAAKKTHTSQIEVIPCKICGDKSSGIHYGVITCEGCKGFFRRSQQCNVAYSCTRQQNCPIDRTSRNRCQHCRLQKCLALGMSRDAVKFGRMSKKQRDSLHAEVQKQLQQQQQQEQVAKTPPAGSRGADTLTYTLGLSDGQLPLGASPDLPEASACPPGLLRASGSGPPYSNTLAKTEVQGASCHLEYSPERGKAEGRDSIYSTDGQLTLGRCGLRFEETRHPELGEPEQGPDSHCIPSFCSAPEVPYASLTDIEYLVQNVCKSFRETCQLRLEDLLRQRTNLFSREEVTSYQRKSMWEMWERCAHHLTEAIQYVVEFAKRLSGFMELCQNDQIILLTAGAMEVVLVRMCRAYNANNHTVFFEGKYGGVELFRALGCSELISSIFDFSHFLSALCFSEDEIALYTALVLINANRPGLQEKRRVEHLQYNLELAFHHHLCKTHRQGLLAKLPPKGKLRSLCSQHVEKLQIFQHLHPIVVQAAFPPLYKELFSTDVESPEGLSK
#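 Compounds are pin-transferred onto Drosophila Schneider cells expressing a copper-inducible Gal4–ROR gamma transactivation domain fusion. After 1 hr, copper sulfate is added to 700 uM final; luciferase is read 20 hr later.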
# SW480 rereplic: inducers of DNA re-replication in SW480 colon cancer cells; SW480 DNA re-replication, Hoechst DNA content imaging, 48 h; Potency, µM (titrated, usually from 46.1 µM), hits mostly activators; 340,000 tested, 1.8% active; AID 624297; further: nearly all actives have a fitted effect of over 55% in size
#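 Image-based read-out: total Hoechst fluorescence of nuclei (405 nm excitation, 500-530 nm emission), with hits raising the fraction of high-intensity nuclei. SW480 colon cells incubated 48 hr with compounds at 37 C.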
# MCF10A rerep: DNA re-replication induction in MCF 10a cells | MCF 10A DNA re-replication, Hoechst nuclear intensity, 48 h | Potency, µM (doses to about 46.1 µM), most hits filed as activators | 350,000 tested, 2.9% active | AID 624296; further: nearly all actives have a fitted effect of over 50% in size
# Gal4-VP16 FLuc: counter-screen for ROR gamma inhibitors: Gal4-VP16 reporter; Drosophila S2 Gal4-VP16 UAS-luciferase, luminescence, 20 h; 310,000 tested, 3.5% active; Potency, µM (top dose mostly 53.6 µM), usual class: inhibitors;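 further: Gal4-VP16 expression switched on by copper sulfate through the metallothionein promoter; nearly all actives have a fitted effect of over 50% in size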
# KB-3-1 cytotox: kills parental KB-3-1 adenocarcinoma cells; KB-3-1 viability, CellTiter-Glo ATP luminescence, 72 h; Potency, µM (titrated, usually from 46.1 µM), usual class: cytotoxic; 400,000 tested, 1.4% active; further: nearly all actives have a fitted effect of over 60% in size
#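 Cells are dispensed, compounds pinned in, plates held at 37 °C for 72 h, then CellTiter-Glo is added and luminescence read after 10 minutes. Cell line: parental KB-3-1 in phenol-red-free DMEM, 10% FBS.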
# KB-V1 MDR tox: KB-V1 MDR subline cytotoxicity; KB-V1 MDR cells viability, CellTiter-Glo, 72 h; 400,000 tested, 3.4% active; AID 1347076; Potency, µM (doses to about 46.1 µM), hits mostly cytotoxic; further: nearly all actives have a fitted effect of over 60% in size
#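 Compound-treated KB-V1 multidrug-resistant cells, 72 h, 37 degrees C; viability by CellTiter-Glo. Fitted qHTS curves give the values.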
# A number is an active result; 0 = inactive; ? = inconclusive; - = not tested or not shown; ! = not confirmed by another sample; [ ] = another dose, or the depositor's remark. In the library only some 10% were active in any assay of this set; here they are far more common. The call rests on the fitted dose curve; in most records, active means well fitted curve in the direction sought with a large enough effect; inconclusive means small, poorly fitted or top-dose-only effect, or another doubt; inactive means no such curve, though single readings can be large; an effect the other way counts as inactive or inconclusive.
SMILES,RORgamma inh,SW480 rereplic,MCF10A rerep,Gal4-VP16 FLuc,KB-3-1 cytotox,KB-V1 MDR tox
CCCCn1c(SCC(=O)Nc2ccc(OC)cc2)nc2ccc(N3CCOCC3)cc2c1=O,?,0,0,10µM,0,0
Cc1cccc(NC(=O)CCNS(=O)(=O)c2ccc3c(c2)CCCC(=O)N3)c1C,-,-,-,-,0,0
COc1ccc(C(=O)Nn2c(SCC(=O)c3ccccc3)nc3ccccc3c2=O)cc1,11µM,0,0,?,0,0
COC(=O)[C@H](Cc1ccccc1)NC(=O)[C@]1(C)C[C@H]1[C@H](NC(=O)OCc1ccccc1)c1ccccc1,0,-,-,0,-,-
COC(=O)c1ccccc1NC(=S)NC(=O)COc1ccccc1Cl,10µM,0,0,?,0,0
O=C(c1cn(-c2ccccc2)nc1-c1cccs1)N1CCN(c2ccccc2)CC1,?,2.9µM,6.5µM,0,8.2µM,?
CC(C)NC(=O)C1COc2ccccc2O1 (centres undefined),0,0,0,0,0,0
CC1=NN(Cc2c(C)nn(Cc3ccccc3)c2C)C(C)(C)C1,13µM,0,0,0,0,0
O=C(NC1CC1)C1CCCN1S(=O)(=O)c1ccc2ccccc2c1 (centres undefined),0,?,0,0,16µM,?
CCCC(=O)Nc1ccc2c(c1)c1ccccc1n2CC,0,?,21µM,0,?,?
CCOC(=O)CC(=O)CSc1nc2c(sc(=S)n2-c2ccccc2)c(=O)[nH]1,0,0,16µM,0,0,0
CCOC(=O)c1cnc2c(ccc3ccccc32)c1Nc1ccccc1OC,-,-,-,-,?,0
CCOC(=O)CSc1nc2ccc(N3CCOCC3)cc2c(=O)n1Cc1ccc2c(c1)OCO2,?,-,-,0,-,-
CCn1c(SCC(=O)c2ccccc2)nnc1-c1cc2cc(Br)ccc2o1,0,0,?,0,?,18.4µM
COc1cc(NC(=O)CN2Cc3ccccc3C2=O)cc(OC)c1OC,-,-,-,-,0,0
C=CCNC(=S)NNC(=O)c1ccc([N+](=O)[O-])cc1,0,0,0,?,0,0
Cc1ccccc1Cn1nc(C)c(NC(=O)c2sc3ccccc3c2Cl)c1C,0,0,?,?,?,13µM
CC1CCN(C(=O)CSc2nnc(-c3cccnc3)n2C2CCCCC2)CC1,0,0,0,0,0,0
COc1ccc2[nH]cc(CCNc3ncnc4ccc(-c5ccccc5C#N)cc34)c2c1,?,-,-,0,-,-
COC(=O)[C@@]1(Cc2ccccc2)[C@H]2c3cc(C(=O)N4CCCC4)n(Cc4nc5ccccc5[nH]4)c3C[C@H]2CN1C(=O)c1ccccc1,0,-,-,0,-,-
Cc1cccc(CNc2ncnc3ccc(-c4ccc(C(=O)N(C)C)cc4)cc23)c1,0,-,-,?,-,-
Cc1ccccc1NC(=O)/C=C1\SC(=O)NC1=O,?,?,23µM,0,0,?
O=C(Nc1nnc(SCC(=O)N2CCCc3ccccc32)s1)c1ccccc1,6.3µM,0,0,?,0,?
O=C(Nc1ccccc1N1CCOCC1)c1cnccn1,0,0,0,0,0,0
CCOc1ccccc1NC(=O)CSc1nc2c(oc3ccccc32)c(=O)n1-c1ccc(C)c(C)c1,-,-,-,-,0,0
CCOC(=O)C1=C(c2ccccc2)NC(N)=NC1c1ccc(OCc2ccc(C(=O)OC)cc2)cc1 (centres undefined),0,?,18µM,0,?,?
Cc1ccc(C(=O)CSc2nnc(-c3ccco3)n2Cc2ccccc2)cc1,0,0,0,0,20.6µM,?
COc1cc2nc(N3CCN(C(=O)C4COc5ccccc5O4)CC3)nc(N)c2cc1OC (centres undefined),0,21µM!,15µM!,?,0,0
